Source: PubChem BioAssay (EPA / NIEHS)
Active and inactive are the calls of the source. Rule for the calls: active = hit-call score of the fitted dose curve at least 0.9, where 1 is the maximum; inactive = score below 0.9.

Columns and labels:
CD69, CD69 (gene 969) = assay: BSK_IMphg_CD69: BioMAP Diversity Plus: IMphg Assay for CD69 Biomarker Activity (AID 2284257); details: primary human endothelial cells with macrophages
Procedure, shortened: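 Readout is ELISA for CD69 in primary human venular endothelial cell/macrophage co-culture, taken at 24 h post-dosing. SRB staining of parallel cultures gauged overt cytotoxicity; signal increase versus DMSO defined activity.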

[1] = read-out: Eotaxin 3, CCL26 (gene 10344); assay: BSK_BF4T_Eotaxin3: BioMAP Diversity Plus: BF4T Assay for Eotaxin 3 Biomarker Activity (AID 2284258); details: primary human bronchial epithelial cells with fibroblasts
Method: BSK_BF4T is a cell-based, multiplexed-readout assay that uses bronchial epithelial cells and dermal fibroblasts, a human vascular primary cell, with measurements taken at 24 hours after chemical dosing in a microplate: 96-well plate.BSK_BF4T_Eotaxin3 is an assay component measured in the BSK_BF4T assay. It measures Eotaxin-3 antibody related to regulation of gene expression using ELISA technology.Data from the assay component BSK_BF4T_Eotaxin3 was analyzed at the endpoint, BSK_BF4T_Eotaxin3, in the positive analysis fitting direction relative to DMSO as the negative control and baseline of activity. Using a type of binding reporter, gain or loss-of-signal activity can be used to understand protein changes. […]
The levels of cell surface (or secreted, indicated by the prefix "s") biomarker endpoints were measured by ELISA. Overt cytotoxicity to cells in confluent adherent cultures (all systems other than the BT system) was assessed by measuring total protein levels using sulforhodamine B (SRB) staining in parallel cultures at the time of biomarker measurements, indicated as SRB endpoints. For proliferation assays for adherent cell types, individual cell types are cultured at sub-confluence and relative cell numbers quantified by SRB staining at time points optimized for each system (48 h: 3C and CASM3C systems; 72 h: BT and HDF3CGF systems; 96 h: SAg system). […] Plates were read after 6 h.

[2] = read-out: Monocyte Chemoattractant Protein-1 (MCP1), CCL2 (gene 6347); assay: BSK_BF4T_MCP1: BioMAP Diversity Plus: BF4T Assay for Monocyte Chemoattractant Protein-1 (MCP1) Biomarker Activity (AID 2284259); details: primary human bronchial epithelial cells with fibroblasts
Procedure, shortened: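 MCP-1 ELISA readout taken 24 h after dosing in the BF4T system (bronchial epithelial cells plus dermal fibroblasts). Parallel SRB total-protein staining flagged cytotoxicity; DMSO served as baseline, positive fitting direction.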

[3] = read-out: Intercellular Adhesion Molecule 1 (ICAM1), ICAM1 (gene 3383); assay: BSK_BF4T_ICAM1: BioMAP Diversity Plus: BF4T Assay for Intercellular Adhesion Molecule 1 (ICAM1) Biomarker Activity (AID 2284260); details: primary human bronchial epithelial cells with fibroblasts
Procedure, shortened: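 ICAM-1 levels measured by ELISA after 24 h chemical treatment of bronchial epithelial cell/dermal fibroblast co-cultures, read against DMSO baseline. Overt cytotoxicity checked in parallel cultures by sulforhodamine B staining.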

[4] = read-out: Interleukin-8 (IL8), CXCL8 (gene 3576); assay: BSK_MyoF_IL8: BioMAP Diversity Plus: MyoF Assay for Interleukin-8 (IL8) Biomarker Activity (AID 2284261); details: primary human lung fibroblasts
Procedure, shortened: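 DMSO-normalised, upward-fitted IL-8 ELISA signal; human lung fibroblasts, 24 h chemical treatment.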

CD90, THY1 (gene 7070) = assay: BSK_BF4T_CD90: BioMAP Diversity Plus: BF4T Assay for CD90 Biomarker Activity (AID 2284262); details: primary human bronchial epithelial cells with fibroblasts
Procedure, shortened: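 CD90 levels by ELISA after 24 h treatment of human bronchial epithelial cell/dermal fibroblast cultures, analysed versus DMSO. Overt cytotoxicity checked in parallel cultures by sulforhodamine B staining.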

[5] = read-out: Interleukin-8 (IL8), CXCL8 (gene 3576); assay: BSK_BF4T_IL8: BioMAP Diversity Plus: BF4T Assay for Interleukin-8 (IL8) Biomarker Activity (AID 2284263); details: primary human bronchial epithelial cells with fibroblasts
Procedure, shortened: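 Human bronchial epithelial cells with dermal fibroblasts co-culture; IL-8 measured by ELISA 24 hours after dosing, fitted vs DMSO. Cytotoxicity tracked in parallel cultures by SRB total-protein staining.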

[6] = read-out: Interleukin-1 alpha (IL1a), IL1A (gene 3552); assay: BSK_BF4T_IL1a: BioMAP Diversity Plus: BF4T Assay for Interleukin-1 alpha (IL1a) Biomarker Activity (AID 2284264); details: primary human bronchial epithelial cells with fibroblasts
Procedure, shortened: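 ELISA read-out of IL-1α from bronchial epithelial cell/dermal fibroblast co-cultures 24 h after compound addition. Increases scored against DMSO negative control. Cytotoxicity monitored by sulforhodamine B staining of parallel cultures.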

Decorin, DCN (gene 1634) = assay: BSK_MyoF_Decorin: BioMAP Diversity Plus: MyoF Assay for Decorin Biomarker Activity (AID 2284265); details: primary human lung fibroblasts
Procedure, shortened: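 In this multiplexed fibroblast system, secreted or surface decorin is detected by ELISA one day after dosing, with increases scored against the DMSO vehicle.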

KRT18 (gene 3875) = assay: BSK_BF4T_Keratin818: BioMAP Diversity Plus: BF4T Assay for Keratin 818 Biomarker Activity (AID 2284266); details: primary human bronchial epithelial cells with fibroblasts
Procedure, shortened: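 Keratin 8/18 levels quantified by ELISA after 24 h chemical treatment of bronchial epithelial cell/dermal fibroblast co-cultures, fitted in positive direction relative to DMSO. Parallel SRB staining tracks overt cytotoxicity.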

Measured: outcome

Cn1cnc([N+](=O)[O-])c1Sc1ncnc2nc[nH]c12
inactive: all assays above
